Screening results from PubChem.
Most compounds without a hit are left out; they make up all but 5.4% or so of the library.
MIN6 prolif: induces beta-cell replication in MIN6 cells; MIN6 cells proliferation, ATPlite luminescence, 48 h; cells starved in 0.2% serum; 100% = growth in 10% serum; proliferation, % at 10 µM; 0.29% of 330,000 active; AID 2380;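 active means compounds whose signal lies at least 3.5 SD above the mean of all wells on their plate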
M18AAP inhibitor: PfM18AAP enzyme inhibition; 1.2% of 290,000 active; recombinant PfM18AAP, H-Glu-NHMec fluorogenic cleavage; inhibition, % at 7.35 µM;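 active means inhibition above the campaign mean inhibition over all tested compounds plus 3 SD, cut at about 28% in these data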
SMARCA2 act: activators of SMARCA2 function; MG213 cells, MMTV-luciferase reporter, dexamethasone, overnight; activation, % at 9.1 µM; 1% of 370,000 active; in the data active means activation above about 7.8%
ALR inh: blocks human ALR sulfhydryl oxidase activity. inhibition, % (test concentration not listed). AID 485317. purified ALR, DTT oxidation, H2O2 HRP-luminol luminescence. 3.8% of 290,000 active. P55789;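 active means mean replicate inhibition above about 79%, with every replicate also reaching it, limit read from the data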
Target sequence (P55789 whole entry, looked up): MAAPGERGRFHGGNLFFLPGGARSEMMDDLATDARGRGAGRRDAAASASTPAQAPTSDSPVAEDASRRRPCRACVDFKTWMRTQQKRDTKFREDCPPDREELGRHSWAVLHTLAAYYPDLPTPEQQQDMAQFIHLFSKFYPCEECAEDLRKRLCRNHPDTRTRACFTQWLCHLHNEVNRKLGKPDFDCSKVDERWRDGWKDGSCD
JMJD2C inh: inhibitors of human GASC-1 (JMJD2C) demethylase; Q9H3R0; GST-JMJD2C(1-420) H3K9me3 demethylation, DELFIA europium; inhibition, % at 2.35 µM; 0.069% of 330,000 active; AID 2099;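 active means more than half of a compound's replicate wells show inhibition beyond 50%, single wells judged on their own value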;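 further: signal counts dimethyl H3K9 product captured on neutravidin plate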
Target sequence (Q9H3R0 1-420 limits assumed): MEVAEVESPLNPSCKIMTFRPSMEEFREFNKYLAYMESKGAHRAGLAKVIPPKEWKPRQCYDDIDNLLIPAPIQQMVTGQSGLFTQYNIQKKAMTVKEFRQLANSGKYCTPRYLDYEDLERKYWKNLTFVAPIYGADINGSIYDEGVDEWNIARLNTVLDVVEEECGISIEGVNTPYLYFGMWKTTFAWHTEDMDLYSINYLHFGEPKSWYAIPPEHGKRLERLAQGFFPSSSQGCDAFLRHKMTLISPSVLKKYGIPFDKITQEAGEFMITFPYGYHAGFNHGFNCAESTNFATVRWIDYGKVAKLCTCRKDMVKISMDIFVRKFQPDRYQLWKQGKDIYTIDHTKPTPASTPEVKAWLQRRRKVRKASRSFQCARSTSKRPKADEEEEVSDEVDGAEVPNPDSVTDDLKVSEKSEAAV
Granule exo inh: lytic granule exocytosis inhibition. TALL-104 LAMP-1 surface exposure, flow cytometry; cells stimulated with thapsigargin and PMA. inhibition, % at 10 µM. 0.66% of 360,000 active. AID 651702;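 active means inhibition above about 55%, limit read from the data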
Hits are given with their value.

For COc1ccc(N2CCN(C(=O)C3CCN(S(=O)(=O)c4ccc5c(c4)CC(C)N5C(=O)C4CC4)CC3)CC2)cc1 (configuration not stated) the results were SMARCA2 act inactive.
Screening Cc1ccc(CN(Cc2cc3cc4c(cc3[nH]c2=O)OCCO4)Cc2nnnn2Cc2ccco2)cc1 returned MIN6 prolif inactive, M18AAP inhibitor 30, SMARCA2 act inactive, ALR inh inactive, JMJD2C inh inactive and Granule exo inh inactive.
`CN(C)CCCN1c2ccccc2Sc2ccccc21` gave MIN6 prolif inactive, M18AAP inhibitor inactive, SMARCA2 act inactive, ALR inh 97.7, JMJD2C inh inactive and Granule exo inh inactive.
Screening COc1ccc(NC(=O)N(C)[C@H]2C[C@H]3c4[nH]c5c(-c6cccc(C)c6)cccc5c4CCN3C(=O)[C@H]2[C@H](C)O)cc1 returned SMARCA2 act inactive.
For CN(C)N1C(=O)CC(NNC(=O)c2ccncc2)C1=O (configuration not stated) the results were MIN6 prolif inactive, M18AAP inhibitor inactive, SMARCA2 act inactive, ALR inh 86, JMJD2C inh inactive and Granule exo inh inactive.
`COc1cccc([C@@H](NC(=O)C(F)(F)F)[C@@H]2CCCC=C2c2ccccc2)c1` gave SMARCA2 act inactive.
Screening O=C1CCC/C(=N/NC(=O)c2sc3ccccc3c2Cl)C1 returned MIN6 prolif inactive, M18AAP inhibitor inactive, SMARCA2 act inactive, ALR inh 98, JMJD2C inh inactive and Granule exo inh inactive.
Screening CCN1C/C(=C/c2cccc([N+](=O)[O-])c2)C(=O)/C(=C/c2cccc([N+](=O)[O-])c2)C1 returned M18AAP inhibitor inactive, SMARCA2 act inactive, ALR inh inactive, JMJD2C inh inactive and Granule exo inh 64.5.
For C#CCN1C[C@@]2(O)CC[C@@H](O)[C@@H](OC)[C@@H]2[C@@]1(C)[C@H](O)CC=C(C)C the results were SMARCA2 act inactive.
For CCc1c(O)nc(SCC(=O)c2ccccc2)n(-c2ccccc2)c1=O the results were MIN6 prolif inactive, M18AAP inhibitor inactive, SMARCA2 act inactive, ALR inh 99, JMJD2C inh inactive and Granule exo inh inactive.
`CCn1c(SCC(=O)OCc2ccccc2)nc2c1c(=O)n(C)c(=O)n2C` gave MIN6 prolif inactive, M18AAP inhibitor inactive, SMARCA2 act inactive, ALR inh 98.8, JMJD2C inh inactive and Granule exo inh inactive.
Screening Clc1cccc(CSc2ncnc3sc4c(c23)CCCC4)c1 returned SMARCA2 act inactive.
For Cc1c(NC(=O)OC(C)C)sc(=S)n1C the results were MIN6 prolif inactive, M18AAP inhibitor inactive, SMARCA2 act inactive, ALR inh 98, JMJD2C inh inactive and Granule exo inh inactive.
Screening Cc1cccc(CSC2=NCCN2S(=O)(=O)c2ccc(F)cc2)c1 returned MIN6 prolif inactive, M18AAP inhibitor inactive, SMARCA2 act inactive, ALR inh inactive, JMJD2C inh inactive and Granule exo inh inactive.
For CCC(C(=O)OCC(=O)Nc1ccc(SC(F)F)cc1)c1ccccc1 (configuration not stated) the results were M18AAP inhibitor inactive, SMARCA2 act inactive, JMJD2C inh inactive and Granule exo inh 73.
`COc1cccc(-c2cc(CNC(=O)[C@H]3O[C@@H](n4cnc(C(N)=O)n4)[C@H](O)[C@@H]3O)no2)c1` gave SMARCA2 act inactive.
CC(=O)c1cc(C#N)c(SCC(=O)O)nc1C was read as MIN6 prolif inactive, M18AAP inhibitor inactive, SMARCA2 act inactive, ALR inh inactive, JMJD2C inh inactive and Granule exo inh inactive.
For CCOC(=O)C1(C)/C(=N/Nc2cccc(Cl)c2)C(=O)C(=O)N1c1ccccc1 (configuration not stated) the results were MIN6 prolif inactive, M18AAP inhibitor inactive, SMARCA2 act inactive, JMJD2C inh inactive and Granule exo inh inactive.
`Cc1cc(N2CCNC[C@H]2C)ccc1N1CCN(Cc2ccccc2)[C@@H](C)C1` gave SMARCA2 act inactive.
Cc1ccc(S(=O)(=O)N(C)/N=C/C=C/c2ccccc2)cc1 was read as MIN6 prolif inactive, M18AAP inhibitor inactive, SMARCA2 act inactive, JMJD2C inh inactive and Granule exo inh inactive.
For COc1cccc(CNS(=O)(=O)c2cc(Br)ccc2Br)c1OC the results were SMARCA2 act inactive.
For COc1ccc(-c2csc(N(CCCN(C)C)C(=O)c3ccc(F)cc3)n2)cc1 the results were MIN6 prolif inactive, M18AAP inhibitor inactive, SMARCA2 act inactive, ALR inh 87, JMJD2C inh inactive and Granule exo inh inactive.
For C#CCN1CC(N(C)CCOC(=O)c2ccc([N+](=O)[O-])cc2)CS1(=O)=O (configuration not stated) the results were SMARCA2 act inactive.
Screening Cc1ccc2nc(Cl)c(/C=C/C(=O)c3ccco3)cc2c1 returned MIN6 prolif inactive, M18AAP inhibitor inactive, SMARCA2 act inactive, ALR inh 96.7, JMJD2C inh inactive and Granule exo inh 86.0.
`O=C(Nc1ccc(Cl)cc1)C1CCCN1S(=O)(=O)c1cccnc1` (configuration not stated) gave SMARCA2 act inactive.
CN(C)c1ccc(NC(=O)CC(NCc2ccccn2)C(=O)O)cc1 (configuration not stated) was read as MIN6 prolif inactive, M18AAP inhibitor inactive, SMARCA2 act inactive, ALR inh 100, JMJD2C inh inactive and Granule exo inh inactive.
Screening COCCNC(=S)N(C)[C@H]1C[C@H]2c3[nH]c4c(-c5ccc6c(c5)OCO6)cccc4c3CCN2C[C@H]1[C@H](C)O returned SMARCA2 act inactive.
Screening COC(=O)[C@H](C(C)C)N(CCCc1cn(Cc2ccccc2)nn1)S(=O)(=O)c1ccccc1Br returned SMARCA2 act inactive.
Cc1ccc(NC(=O)COC(=O)CCC(=O)c2cccs2)c(Br)c1 was read as MIN6 prolif inactive, SMARCA2 act inactive and Granule exo inh 75.
`O=C(OC12CCCN(C1)/C(=C/c1ccncc1)C2)c1ccccc1` (configuration not stated) gave SMARCA2 act inactive.
Cc1sc(N)c(C(=O)c2ccccc2Cl)c1C was read as MIN6 prolif inactive, M18AAP inhibitor inactive, SMARCA2 act inactive, ALR inh 99, JMJD2C inh inactive and Granule exo inh inactive.
NNC(=O)c1ccccc1OCCOc1ccccc1 was read as MIN6 prolif inactive, M18AAP inhibitor inactive, SMARCA2 act inactive, ALR inh inactive, JMJD2C inh inactive and Granule exo inh 59.
O=C(O)c1ccc(/C=N/NC(=S)NCCN2CCOCC2)cc1 was read as MIN6 prolif inactive, M18AAP inhibitor inactive, SMARCA2 act inactive, ALR inh inactive, JMJD2C inh inactive and Granule exo inh inactive.
For Cc1ccc(NCc2nnc(SCC(=O)Nc3ncc(C)s3)n2Cc2ccco2)c(C)c1 the results were MIN6 prolif inactive, M18AAP inhibitor inactive, SMARCA2 act inactive, ALR inh 98.4, JMJD2C inh inactive and Granule exo inh inactive.
`NC(=O)[C@@H]1CCCN1C(=O)[C@H](CCc1ccccc1)NC(=O)[C@H]1O[C@@H](n2cnc3c(N)ncnc32)[C@H](O)[C@@H]1O` gave SMARCA2 act inactive.
